Screens deposited in PubChem by National Center for Advancing Translational Sciences (NCATS).
The sample as a whole holds a higher share of hits than the screen did.
Pf Dd2 growth: inhibitors of Plasmodium falciparum Dd2 growth. 120,000 tested, 4.3% active. Potency, µM (titrated, usually from 28.9 µM), inactives show at the top dose activity, negative = inhibition, most hits filed as inhibitors. AID 1347417. P. falciparum Dd2 growth, SYBR Green, 72 h; active means well fitted inhibition curve with a large enough effect;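 further: plate controls were DMSO vehicle for no effect and reference drug for full effect; nearly all actives have a fitted effect of over 65% in size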
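Infected erythrocytes (Dd2, 0.3% parasitemia, 2.5% hematocrit final) are added to compound in RPMI-1640/Albumax II medium, grown 72 h at 37C in low oxygen, then lysed with saponin/Triton-X containing SYBR Green and read by fluorescence.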
Active calls of the source: *; i = inactive; ! = a repeat was not active; [ ] = remark or other dose. Potency means the concentration at half of the fitted maximal effect.

SMILES	Pf Dd2 growth
Cc1ccc(-n2c(C3CCN(C(=O)COc4ccc(Cl)cc4)CC3)n[nH]c2=O)cc1	0.89µM*
Cc1nn(C)c(C)c1CCNC(=O)Nc1ccccc1C(F)(F)F	7%
CN1C(=O)CCC2(CNC(=O)C3CCOCC3)CCC=C12 (configuration not stated)	21%
CCc1cccc(-n2nnnc2N2CCN(C(=O)NC(C)c3ccccc3)CC2)c1 (configuration not stated)	-14%
Cc1ccc(-c2nnc(Nc3cccc(Cl)c3)c3ccccc23)cc1S(=O)(=O)N1CCN(C)CC1	-5%
CCOc1ccccc1NC(=O)Cn1c(N2CCN(c3ccccc3)CC2)nc(C)cc1=O	5.6µM*
Cc1nc(SCC(=O)Nc2ccccc2Cl)cc(-c2ccccc2)n1	9%
COc1ccc(OC)c(NC(=O)CCNS(=O)(=O)c2cccc3nsnc23)c1	1%
O=C(CCc1ccccc1)NCCC1CCN(C(=O)Nc2cc(F)cc(F)c2)CC1	i
CC(C)c1ccc(NC(=O)C2Cc3ccccc3N2C(=O)c2ccccc2)cc1 (configuration not stated)	i
Cc1n[nH]c(C)c1CNC(=O)CCC1CCCN(S(=O)(=O)c2ccccc2F)C1 (configuration not stated)	-9%
COc1ccc(C2CC(=O)Nc3c2c(C)nn3-c2nc(C)cc(C)n2)c(OC)c1OC (configuration not stated)	-53%[0.594 µM]
Cc1ccc2onc(CNC(=O)NCc3cccc(Cl)c3)c2c1	2%
Cc1ccc(-n2nc(C(=O)N3CCN(c4ccccc4F)CC3)c3c4ccccc4n(C)c3c2=O)cc1	29%
CCOc1cc(C2CC(=O)Nc3c2c(C)nn3-c2nc(C)cc(C)n2)ccc1O (configuration not stated)	-28%
NC(Cc1ccccc1)C(=O)N1CCC2(CC1)CN(C(=O)c1ccc(Cl)cc1)CCO2 (configuration not stated)	0.63µM*
CCCc1cnc2c(c1SCC(=O)Nc1cccc(C)c1C)c(=O)n(C)c(=O)n2C	1%
O=C(O)CCCC(=O)N1Cc2ccccc2CC2(CCCN2Cc2ccccc2)C1 (configuration not stated)	-7%
CN(CCc1cn[nH]c1)C(=O)C1CCN(C(=O)C2CCC2)CC1	25%
Cc1ccc(C(C)C)c(OCC(=O)Nc2nc3c(s2)CCCC3)c1	0%
COc1ccc(C)cc1NC(=O)C1CC(=O)N(c2n[nH]c3cc(Br)ccc23)C1 (configuration not stated)	-15%
COc1ccc(C(=O)NC2CCN(c3cnn(C)c(=O)c3)CC2)c(OC)c1	-19%
COc1ccc(C(=O)N2CCC(n3cc(-c4nc(C(C)C)no4)nn3)C2)cc1 (configuration not stated)	i
CCOc1ccc(C2C(C(=O)Nc3ccccc3OC)=C(C)Nc3c(C(=O)Nc4cccc(C)c4)cnn32)cc1 (configuration not stated)	4µM*
O=C(Cn1c(=O)nc(-c2ccccc2F)c2cc(Cl)ccc21)NCCCc1ccccc1	-2%
SMILES	Pf Dd2 growth
COc1cccc(CC(=O)N[C@@H]2CN(c3ncccn3)C[C@H]2CO)c1	i
COc1ccc(/C=C/C(=O)Nc2ccc3nc(N4CCCCC4)cc(C)c3c2)cc1OC	4µM*
O=C(c1cncc(Br)c1)N1CCC(OCC2CC2)C1 (configuration not stated)	-3%
CCCc1noc(-c2cn(C3CCN(C(=O)c4ccc(C#N)cc4)CC3)nn2)n1	13µM*
Cc1ccsc1C(=O)N1CCCC(c2noc(COc3ccccc3F)n2)C1 (configuration not stated)	9%
CCc1ccc(CNC(=O)C(CC)n2ccc3cc(S(=O)(=O)N4CCCCC4)ccc32)cc1 (configuration not stated)	-20%
Cc1ccccc1NC(=O)c1ccccc1NC(=O)c1ccccc1Cl	9%
CC1(C(=O)NCCN2CCOCC2)CCc2cnc(NCc3ccccc3)nc21 (configuration not stated)	i
O=C(CN1C(=O)CCc2cc(S(=O)(=O)N3CCOCC3)ccc21)NCc1ccc(Cl)cc1	i
CN(C)c1ccc(NC(=O)CN2C(=O)c3ccccc3Sc3ccc(C(=O)N4CCCC4)cc32)cc1	10µM*
COC(=O)c1ccc2c(=O)n3nc(Nc4ccc(F)cc4F)sc3nc2c1	41%
CCn1nccc1C(=O)N1CCC2(CC1)CC(OC)CCO2 (configuration not stated)	i
COc1ccccc1C(=O)Nc1sc(Nc2ccccc2)nc1C(N)=O	40%
COc1ccc(-c2cnc(C)o2)cc1S(=O)(=O)Nc1c(C)cc(C)cc1C	-14%
CN(C)c1cccc(NC(=O)Cc2c[nH]c3ncc(-c4cccnc4)cc23)c1	i
COc1cc(OC)cc(-c2cc3nc(C)c(CCC(=O)Nc4ccccc4OC)c(C)n3n2)c1	i
CC1=C[C@@H](CNC(=O)C2CCCCC2)[C@H](C(C)C)C[C@H]1CC(=O)N1CCN(c2ccccn2)CC1	10µM*
Cc1ccc(C(=O)N2CCC(c3c[nH]c4ccccc34)(c3c[nH]c4ccccc34)CC2)cc1	2µM*
Cc1ccc(CNC(=O)Cn2c(SCC(=O)Nc3ccc(F)cc3)nc3ccccc32)cc1	35%
O=C(NC1CCS(=O)(=O)C1)C1CCN(c2cnn(Cc3ccccc3)c(=O)c2)C1 (configuration not stated)	-21%
CC(C)(C)OC(=O)N1CCC(c2c(C(=O)N3CCN(C4CCCCC4)CC3)cnn2-c2cccc(Cl)c2)CC1	10µM*
O=C(NC1CC1)[C@@H]1C[C@H](Oc2ccccc2)CN1C(=O)c1n[nH]c(=O)c2ccccc12	-17%
CCC(=O)Nc1cccc(C2OC(=O)N(Cc3ccc(C)cc3)C2C(=O)NCCOC)c1 (configuration not stated)	i
COc1ccc(C(=O)NCCc2sc(-c3ccc(F)cc3)nc2C)cc1OC	5%
CCN1c2cc(C(=O)Nc3ccc(OC(F)(F)F)cc3)ccc2C(=O)N2CCCC21 (configuration not stated)	-15%
SMILES	Pf Dd2 growth
CCOc1ccccc1CN1CCC2(CCN(Cc3ccsc3)CC2)Oc2ccccc21	10µM*
COc1cccc(C2Cn3nnc(-c4nc(-c5ccccc5Cl)no4)c3CO2)c1 (configuration not stated)	i
CCCNC(=O)N1C[C@@H]2CCCN3CCC[C@@H]([C@H]23)[C@H]1CCCC(=O)NCC1CC1	-14%
Cn1cc(CN2CCCC2c2ccccn2)c(-c2ccc(Oc3ccccc3)cc2)n1 (configuration not stated)	7.1µM*
O=C1CCN(S(=O)(=O)c2ccccc2)CCCC(C(=O)NCCc2ccncc2)CCN1 (configuration not stated)	4%
COc1ccc2c(c1)C1(CCN(C(=O)COc3ccccc3)C1)C(=O)N2C (configuration not stated)	i
Cc1nn2c(c1-c1ccccc1C(N)=O)N(C(=O)Cc1cccc(F)c1)CCC2	13%[44.1 µM]
Cc1c(C(=O)OC2CCC(C)CC2)[nH]c2c1C(=O)CC(c1ccccc1Cl)C2 (configuration not stated)	-27%
O=C(Cc1ccsc1)N1CCC(n2cc(-c3nc(-c4ccccc4)no3)nn2)C1 (configuration not stated)	-1%
Cc1cnc(C(=O)N2CCC(N3C[C@H](O)C[C@H]3C(=O)NC3CCCCC3)CC2)cn1	10%
COc1ccc(NC(=O)c2ccc3c(c2)OCCN(C2CCC2)C3)c(F)c1	i
COC(=O)CSc1nnc(-c2cccc(O)c2)o1	47%
